Most compounds without a hit are left out; they make up all but 6% or so of the library.
D3 antag: antagonists of human D3 dopamine receptor | 360,000 compounds, 2.5% hits | P35462 | D3R cells, DiscoveRx beta-arrestin luminescence, antagonist mode; hits give low values | max response, negative = inhibition, %; in the data active = max response below about -50%; inconclusive = no clear call, values can overlap the other calls
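Cells expressing the human receptor were seeded at 1500 cells/well, incubated overnight at 37 degrees C in 5% CO2, then exposed to library compounds with dopamine controls for 90 minutes at 37 degrees C before luminescent detection.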
D1 agonist: agonists of human D1 dopamine receptor | P21728 | HEK293 T-REx D1 cells, calcium flux, agonist mode | activation, % at 2 µM | 360,000 compounds, 1% hits | AID 504660; in the data active = activation above about 30%
Target sequence (P21728 whole entry, looked up): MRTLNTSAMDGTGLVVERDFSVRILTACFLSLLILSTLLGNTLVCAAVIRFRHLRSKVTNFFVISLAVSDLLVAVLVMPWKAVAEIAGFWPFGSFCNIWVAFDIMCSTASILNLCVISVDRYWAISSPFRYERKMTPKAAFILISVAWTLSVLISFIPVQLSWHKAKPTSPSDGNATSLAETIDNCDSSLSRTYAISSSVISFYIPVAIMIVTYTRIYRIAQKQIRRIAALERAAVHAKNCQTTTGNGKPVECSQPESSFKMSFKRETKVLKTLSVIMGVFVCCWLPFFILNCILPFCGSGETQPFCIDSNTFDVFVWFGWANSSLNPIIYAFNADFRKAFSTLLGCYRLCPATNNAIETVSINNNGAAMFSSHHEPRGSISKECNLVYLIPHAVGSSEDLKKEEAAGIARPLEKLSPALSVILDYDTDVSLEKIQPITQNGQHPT
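Agonism was scored from calcium flux recorded over 180 s (1 read/s) after pintool compound addition, following a 10-cycle baseline. Cells were inducible force-coupled HEK293 TREx D1, plated overnight at 30 C and loaded with no-wash calcium dye.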
D1 potentiator: enhances dopamine response at the human D1 receptor; 360,000 compounds, 0.036% hits; potentiation, % at 10 µM; HEK293 TREx D1 cells, calcium flux, dopamine EC20 potentiation; in the data active = potentiation above about 30%
D1 antag: blocks dopamine activation of the human D1 receptor | P21728 | HEK293 TREx D1 cells, calcium flux, dopamine EC80; hits give low values | activity change, negative = inhibition, % at 10 µM | 360,000 compounds, 3.2% hits | AID 504652; in the data active = activity change below about -30%
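Inducible Hek293 Trex D1 cells (tetracycline, overnight, 30 C). Calcium dye 30–90 min RT. Antagonist mode: EC80 dopamine added after 180 s compound read.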
D3 ag: D3 dopamine receptor (human) agonism. 410,000 compounds, 0.58% hits. max activation, %. D3R DiscoveRx beta-arrestin cells, luminescence, 90 min. P35462; in the data active = max activation above about 30%
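Agonist mode: compounds and dopamine controls were applied to plated cells for 90 min at 37 degrees C after an overnight attachment at 1500 cells/well. Luminescent read-out followed 30 - 60 minutes at room temperature with DiscoveRx detection reagent.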
A number is an active result.

Screening COc1ccccc1CCNC(=O)c1ccc(NC(=O)N2CC(C)Sc3ccccc32)cc1 (configuration not stated) returned D1 agonist inactive, D1 potentiator inactive, D1 antag inactive and D3 ag inactive.
N#Cc1c(-c2cccc(Cl)c2)[nH]c(=S)[nH]c1=O was read as D3 antag inactive, D1 agonist inactive, D1 potentiator inactive, D1 antag inactive and D3 ag inactive.
For C/C(=C/c1oc2ccc(O)cc2c1[N+](=O)[O-])N(C)C the results were D3 antag inactive, D1 agonist inactive, D1 potentiator inactive, D1 antag inactive and D3 ag inactive.
`CCN1CCN(CC(O)COCc2ccccc2)CC1` (configuration not stated) gave D3 antag inactive, D1 agonist inactive, D1 potentiator inactive, D1 antag inactive and D3 ag inactive.
`O=C(Nc1cc(F)ccc1F)c1ccc2c(c1)nnn2C1CCCC1` gave D1 agonist inactive, D1 potentiator inactive, D1 antag inactive and D3 ag inactive.
CC(=O)N1CCN(C(=O)c2cc(C)nc3ccccc23)CC1 was read as D3 antag inactive, D1 agonist inactive, D1 potentiator inactive, D1 antag inactive and D3 ag inactive.
`COc1ccc(S(=O)(=O)Cc2ccc(C(=O)NC(C)C)o2)cc1` gave D3 antag inactive, D1 agonist inactive, D1 potentiator inactive, D1 antag inactive and D3 ag inactive.
For COc1ccc(CNC(=O)Cn2c(SCC(=O)N(C)c3ccccc3)nc3ccccc32)cc1 the results were D1 agonist inactive, D1 potentiator inactive, D1 antag inactive and D3 ag inactive.
CCCSc1nc2c(c(=O)[nH]1)C(c1ccc(F)cc1F)CC(=O)N2 (configuration not stated) was read as D1 agonist 36.9, D1 potentiator inactive, D1 antag inactive and D3 ag inactive.
`COc1cccc(C(=O)NC(=O)Nc2ccc(-n3nc(C(F)(F)F)cc3C(F)(F)F)cc2)c1` gave D1 agonist inactive, D1 potentiator inactive, D1 antag inactive and D3 ag inactive.
`Cc1cc(Cl)c(OCCCSc2nc(C)cc(=O)[nH]2)c(Br)c1` gave D3 antag inactive, D1 agonist inactive, D1 potentiator inactive, D1 antag inactive and D3 ag 41.
For COc1ccc(-n2c(=O)c(NC(=O)c3ccccc3)c3n(c2=S)CCCCC3)cc1 the results were D3 antag inactive, D1 agonist inactive, D1 potentiator inactive, D1 antag -31 and D3 ag inactive.
CCCC(=O)Nc1cc(-c2nc3cccnc3s2)ccc1C was read as D1 agonist 49, D1 potentiator inactive, D1 antag inactive and D3 ag inactive.
Screening CC(C)c1ccccc1OCCCN1CCCC1 returned D3 antag -87, D1 agonist inactive, D1 potentiator inactive, D1 antag inactive and D3 ag inactive.
`CSc1nnc(-c2sccc2-n2cccc2)o1` gave D3 antag inactive, D1 agonist inactive, D1 potentiator inactive, D1 antag inactive and D3 ag inactive.
Screening Nc1nc(C(F)(F)F)c(Br)c(=O)n1N returned D3 antag inactive, D1 agonist inactive, D1 potentiator inactive, D1 antag -30 and D3 ag inactive.
Cc1ccccc1-c1noc(-c2ccccc2C(=O)NCC2CCCO2)n1 (configuration not stated) was read as D3 antag inactive, D1 agonist inactive, D1 potentiator inactive, D1 antag -30.3 and D3 ag inactive.
O=C1C2CCCCN2C(=O)N1CCCCN1CCN(c2cccc(Br)c2)CC1 (configuration not stated) was read as D3 antag -80, D1 agonist inactive, D1 potentiator inactive, D1 antag inactive and D3 ag inactive.
Screening CC(C)C(O)(C#CCN1CCCCC1)c1ccccc1 (configuration not stated) returned D3 antag -71, D1 agonist inactive, D1 potentiator inactive, D1 antag inactive and D3 ag inactive.
Cc1ccc(NC(=O)c2cc(CN3CCOCC3)on2)cc1Cl was read as D1 agonist inactive, D1 potentiator inactive, D1 antag inactive and D3 ag inactive.
For CC(=O)c1cccc(OCc2cc(C(=O)N(C)Cc3nccs3)no2)c1 the results were D3 antag inactive and D3 ag inactive.
CCOC(=O)c1ccc(NC(=O)c2c(NCc3sccc3C)sc3c2CCCCC3)cc1 was read as D1 agonist inactive, D1 potentiator inactive, D1 antag inactive and D3 ag inactive.
For O=C(Nc1ccc(Cl)cc1)Nc1nnc(-c2ccncc2)s1 the results were D3 antag inactive, D1 agonist inactive, D1 potentiator inactive, D1 antag inactive and D3 ag 49.
Screening O=C(NNC(=S)Nc1cccc2ccccc12)c1cccc(Br)c1 returned D3 antag inconclusive, D1 agonist inactive, D1 potentiator inactive, D1 antag inactive and D3 ag inactive.
`CN1CCN(CCC(=O)Nc2ccc(Br)cc2)CC1` gave D3 antag inactive, D1 agonist inactive, D1 potentiator inactive, D1 antag inactive and D3 ag inactive.
O=S(c1ccc2ccccc2c1)c1cnns1 (configuration not stated) was read as D3 antag -55, D1 agonist inactive, D1 potentiator inactive, D1 antag inactive and D3 ag inactive.
For COc1ccc(/C(N)=N/OC(=O)CCc2ccccc2)cc1OC the results were D3 antag inactive, D1 agonist inactive, D1 potentiator inactive, D1 antag -30.7 and D3 ag inactive.
For CCCCN(C)C(=O)c1ccc2c(=O)n3nc(Nc4cc(C)ccc4C)sc3nc2c1 the results were D1 agonist inactive, D1 potentiator inactive, D1 antag -68 and D3 ag inactive.
For CN(C)c1ccc(CNC(=O)c2ccc(NC(=O)N3CCCCc4ccccc43)cc2)cc1 the results were D1 agonist inactive, D1 potentiator inactive, D1 antag inactive and D3 ag inactive.
Screening COC(=O)[C@H](Cc1ccccc1)NC(=O)c1cc(COc2c(F)cccc2F)on1 returned D3 antag inactive, D1 agonist 31, D1 potentiator inactive, D1 antag inactive and D3 ag inactive.
For O=c1oc2cc(O)ccc2cc1-c1ccccc1 the results were D3 antag inactive, D1 agonist inactive, D1 potentiator inactive, D1 antag inactive and D3 ag inactive.
Screening S=C(NCc1ccc(Cl)cc1Cl)NC1CCCCC1 returned D3 antag inactive, D1 agonist 30, D1 potentiator inactive, D1 antag -33 and D3 ag inactive.
For CCc1ccc(S(=O)(=O)NC(=S)NC2CCCCC2)cc1 the results were D3 antag -67, D1 agonist inactive, D1 potentiator inactive, D1 antag inactive and D3 ag inactive.
CCC(Sc1nc2ccccc2c2nc(CCn3c(C)nc4ccccc43)nn12)C(=O)Nc1ccc(F)cc1 (configuration not stated) was read as D1 agonist inactive, D1 potentiator inactive, D1 antag -42 and D3 ag inactive.

Screening data (PubChem BioAssay)
